RORg inh = ROR gamma (mouse) transcription inhibition | Drosophila S2 Gal4-RORgamma UAS-luciferase reporter, 20 h | AID 2551 | P51450 | 5.4% of 310,000 active | Potency, µM (highest dose often 53.6 µM), for inactives: top-dose activity change, negative = inhibition, actives largely listed as inhibitors; also: potency is read from the fitted curve at half-maximal effect; nearly all actives have a fitted effect of over 60% in size
Target sequence (P51450 whole entry, looked up, the tested form may be a part): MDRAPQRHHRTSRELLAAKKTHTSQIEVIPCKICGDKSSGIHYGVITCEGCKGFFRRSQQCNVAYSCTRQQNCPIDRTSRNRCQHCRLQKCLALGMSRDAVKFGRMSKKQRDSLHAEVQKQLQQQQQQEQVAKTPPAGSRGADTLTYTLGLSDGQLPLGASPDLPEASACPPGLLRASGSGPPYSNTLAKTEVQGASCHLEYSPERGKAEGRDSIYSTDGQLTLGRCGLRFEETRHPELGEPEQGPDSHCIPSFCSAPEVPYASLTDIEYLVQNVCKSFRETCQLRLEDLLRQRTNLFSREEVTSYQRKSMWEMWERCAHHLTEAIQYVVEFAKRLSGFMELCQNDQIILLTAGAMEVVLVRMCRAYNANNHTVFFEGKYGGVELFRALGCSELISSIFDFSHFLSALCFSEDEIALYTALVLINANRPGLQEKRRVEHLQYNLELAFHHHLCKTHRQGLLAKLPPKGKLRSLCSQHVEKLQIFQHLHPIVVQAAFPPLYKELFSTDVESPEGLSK
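Luciferase reporter read in Schneider cells carrying Gal4-RORγ (mouse) and UAS-Photinus luciferase; cells given compound 1 h before 700 uM copper sulfate induction, then incubated 20 h at ambient temperature.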
DT40 TDP1 no CPT = qHTS for Inhibitors of human tyrosyl-DNA phosphodiesterase 1 (TDP1): qHTS in cells in absence of CPT. DT40 Tdp1-/- hTDP1 cells, no CPT, ATP luminescence, 48 h. Potency, µM (doses to about 46.2 µM), without a hit: at the top dose activity change, negative = growth inhibition, hits mostly inhibitors. 15% of 420,000 active. AID 686978, 2013; also: potency is read from the fitted curve at half-maximal effect; nearly all actives have a fitted effect of over 55% in size
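No-CPT arm: Tdp1-/-;hTDP1 DT40 cells (400/well) plus compounds, incubated ≥48 hr at 37 °C. Readout CellTiter-Glo luminescence.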
IL-1B inflam inh = inhibitors of inflammasome signaling (IL-1 beta secretion) | 4.7% of 360,000 active | THP-1 LPS/ATP IL-1B secretion, AlphaLISA, 16 h; stronger effect = lower value | AID 743279 | activity change, % at 57.5 µM; in the data active = activity change below about -50%; inconclusive = mostly about -30% to -49%
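Secreted IL-1B measured by AlphaLISA bead assay after 16 h compound exposure of THP-1 cells; compounds (final up to 57.5 uM) added 1 h before LPS (250 ng/mL) and ATP (1.25 mM) stimulation; lower signal means less secretion.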
Gal4-VP16 FLuc = counter-screen for ROR gamma inhibitors: Gal4-VP16 reporter; Drosophila S2 Gal4-VP16 UAS-luciferase, luminescence, 20 h; Potency, µM (highest dose often 53.6 µM), without a hit: top-dose activity, negative = inhibition, actives largely listed as inhibitors; 3.5% of 310,000 active;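 also: Gal4-VP16 expression switched on by copper sulfate through the metallothionein promoter; potency is read from the fitted curve at half-maximal effect; nearly all actives have a fitted effect of over 50% in size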
ELG1 repair inh = blocks ELG1-dependent DNA repair in HEK293T cells | HEK293T ELG1-luciferase reporter, luminescence, 16 h; DNA damage induced by 5-fluorouridine | Potency, µM (series often up to 46.1 µM), inactives show at the top dose activity change, negative = inhibition, most hits filed as inhibitors | 2.3% of 330,000 active | AID 504467; also: potency is read from the fitted curve at half-maximal effect; nearly all actives have a fitted effect of over 55% in size
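Reporter activity after DNA damage by 5-fluorouridine is monitored. Compound-treated cells incubate 16 hr at 37 °C, then ONE-Glo is added for 30 min before luminescence reading.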
TDP1 cell CPT = growth inhibition of DT40 Tdp1-/-;hTDP1 cells with camptothecin (screen for TDP1 inhibitors). chicken DT40 Tdp1-/-;hTDP1 cells + 20 nM CPT, ATP luminescence, 48 h. Potency, µM (highest dose often 46.2 µM), inactives show at the highest dose activity change, negative = growth inhibition, usual class: inhibitors. 12% of 420,000 active; also: potency is read from the fitted curve at half-maximal effect; nearly all actives have a fitted effect of over 55% in size
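Chicken DT40 Tdp1-/- cells stably complemented with human TDP1 were seeded at 400 cells/well in medium containing 20 nM camptothecin, exposed to pin-transferred compounds, and grown at 37 °C for at least 48 hr. Viability was read as ATP luminescence.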
Starred values were filed as active, the others as inactive; ? = inconclusive; · = not tested or not shown; [ ] = another dose, or the depositor's remark. Only some compounds are listed: those with a hit (about 21% of all), similar ones and a draw of the others. Unless noted, calls follow the shape of the dose curve; as a rule, active = well fitted curve in the direction sought with a large enough effect; inconclusive = small, poorly fitted or top-dose-only effect, or another doubt; inactive = no such curve, though single readings can be large; an effect the other way counts as inactive or inconclusive. % is scaled to controls: 0 for no effect and ±100 for the full control effect.

SMILES	RORg inh	DT40 TDP1 no CPT	IL-1B inflam inh	Gal4-VP16 FLuc	ELG1 repair inh	TDP1 cell CPT
OB(O)c1cc2ccccc2o1	?	-16%	·	-10%	·	-9%
CCc1ccc(Cn2nnc(C(=O)Nc3cccc(C)c3)c2N)cc1	?	-7%	-16	-2%	11%	-9%
O=C(O)c1cccc(NC2=C(n3nnc4ccccc43)C(=O)c3ccccc3C2=O)c1	-8%	-1%	29	1%	?	-10%
O=C(Cc1ccccc1)N/N=C/c1ccccc1OCc1ccc(Cl)cc1	-1%	?	-20	-10%	?	?
COCCN1CCc2nc(SCC(=O)Nc3ccc(C)c(Cl)c3)[nH]c(=O)c2C1	·	-29%	·	·	·	0%
Cc1cc(N2CCN(C)CC2)nc2ccc(NC(=O)CCC(=O)NCCC(C)C)cc12	26%	-26%	1	-13%[10 µM]	24%	-3%
CCN(CC)S(=O)(=O)c1ccc(N2CCCC2)c(NS(=O)(=O)c2ccc(OC)cc2)c1	20%	16µM*	10	-4%	-4%	?
O=C(CSc1nc2ccccc2c(=O)[nH]1)N1CCN(c2ccccc2F)CC1	-11%	18µM*	26	-3%	0%	?
CC(C)(c1ccccc1)c1ccc(OCC(O)CN2CCCC2)cc1 (stereo not drawn)	?	?	-67*	-7%	-3%	?
COc1ccc(/C(C)=N/Nc2nc3ccccc3n3cnnc23)cc1OC	10%	21µM*	-5	1%	?	?
COc1ccc(S(=O)(=O)N2CCN(Cc3cccc(F)c3)CC2)cc1	·	29µM*	-23	·	·	-4%
Cc1ccc(O)c(CCc2ccc(O)cc2)n1	33%	-20%	-16	-2%	?	3%
Clc1ccc(Cn2ncc3c(N4CCCC4)ncnc32)cc1	5%	?	?	-10%	?	-13%
Cc1ccc(NC(=S)N2CCC(c3ccc(C)cc3)C2)cc1 (stereo not drawn)	10µM*	?	-16	20µM*	?	?
COc1cccc2cc(S(=O)(=O)c3ccc(F)c(C)c3)c(=O)oc12	·	-5%	·	·	·	-7%
CCOC(=O)c1c(C)oc2c(Cl)cc(NS(=O)(=O)c3ccc(Cl)c(C)c3)cc12	·	26µM*	·	·	·	?
Cc1ccc(C(=O)NC(=S)N2CCN(c3ccc([N+](=O)[O-])cc3)CC2)cc1	0.71µM*	26µM*	-2	1µM*	-3%	?
CC1CC(C)(C)NC(=S)N1CCCC(=O)Nc1ccc2c(c1)OCCO2 (stereo not drawn)	28%	-17%	1	-12%	?	-7%
COc1cc(/C=C/C(C)=O)cc(OC)c1OC	-4%	?	?	30%	15%	-30%
O=C(N/N=C/c1cccs1)c1cc(-c2cccc3ccccc23)n[nH]1	5µM*	?	-52*	5µM*	-2%	?
O=C(CCc1ccccc1)N1CCN(c2ccc(F)cc2)CC1	7%	-16%	6	-6%	-13%	-21%
CC(C)(C)C(=O)N1CCN(c2ccc([N+](=O)[O-])cc2-n2cccc2)CC1	?	21µM*	-5	5%	?	?
CCCCN(C=O)c1c(CC)nc2ccc(C(=O)Nc3cc(-c4ccccc4)ccc3OC)cn12	·	16µM*	-70*	·	·	?
COC(=O)CC1Oc2ccc(Cl)cc2-n2cc(-c3ccc(C)cc3)nc21 (stereo not drawn)	·	6.5µM*	·	·	·	9.2µM*
Cc1nnc2ccc(-c3cccc(NC(=O)c4ccc(Br)o4)c3)nn12	1%	23µM*	-65*	3%	?	?
SMILES	RORg inh	DT40 TDP1 no CPT	IL-1B inflam inh	Gal4-VP16 FLuc	ELG1 repair inh	TDP1 cell CPT
Cc1ccc(S(=O)(=O)N(C)C)cc1NC(=S)NC(C)CCC(C)C (stereo not drawn)	13µM*	21µM*	18	?	-4%	23µM*
Cc1cc2nc(-c3ccccc3)c(Cc3ccccc3)n2c(C)c1Br	·	?	-4	·	·	23µM*
CCOc1ccc(S(=O)(=O)N(CC(=O)Nc2ccc3c(c2)OCO3)c2ccccc2)cc1	·	-6%	·	·	·	-9%
COC(=O)c1ccc2nc(-c3ccc(F)cc3)c(CC3CCCCC3)n2c1	·	21µM*	45	·	·	26µM*
CCOC(=O)c1sc(NC(=O)Cc2ccc(F)cc2)nc1C	6%	23%	7	-10%[10 µM]	?	0%
COc1ccc(OCc2nnc(SCC(N)=O)n2-c2ccccc2OC)cc1	-6%	-1%	0	-1%	6%	-6%
CNC(=O)CN1C(=O)CSc2ncccc21	3%	-19%	4	-4%	?	-2%
O=C(Cn1ccn(-c2ccc(F)c(F)c2)c(=O)c1=O)c1ccc(F)cc1	·	10%	·	·	·	-14%
CCOc1c([N+](=O)[O-])cc2c(C)c(C(=O)N3CCN(C)CC3)oc2c1OCC	-5%	16µM*	3	-6%	-2%	17%
O=S(=O)(N/N=C/c1ccccc1OCc1ccc(Cl)cc1)c1ccccc1	30%	?	6	-2%	?	?
CC(=O)OC[C@@H]1O[C@@H](O/N=C2/C[C@@H](O)[C@@H](O)[C@@H]3[C@@H]4C(=O)N(Cc5ccccc5)C(=O)[C@H]4CC[C@@H]23)[C@H](OC(C)=O)[C@H](OC(C)=O)[C@@H]1OC(C)=O	14%[10 µM]	·	·	4%[10 µM]	·	·
Cc1ccc(C(=O)Nc2nc(=O)n(C(=O)c3ccccc3C)s2)cc1	37%	13µM*	-65*	2%	9%	12µM*
Cc1occc1C(=O)N/N=C/C1=C(N2CCOCC2)C(=C\c2ccc(Cl)cc2)/CC1	-114%	0.92µM*	3	?	7%	?
COc1ccc(-c2cc(C(=O)Nc3c(C)nn(Cc4ccccc4)c3C)no2)cc1	-23%	-28%	-1	-4%	-11%	-23%
COc1ccccc1CCNC(=O)c1ccc(Br)s1	0%	?	?	-10%	?	?
O=[N+]([O-])c1ccc(O)c2cccnc12	?	-11%	8	-22%	-7%	-4%

Screens deposited in PubChem by National Center for Advancing Translational Sciences (NCATS).
